From PubChem
Vaccinia Venus: qHTS for Stage-Specific Inhibitors of Vaccinia Orthopoxvirus: Venus Reporter Primary qHTS; AID 720580, 2013; 330,000 tested, 0.46% active; Potency, µM (highest dose often 36.5 µM), inactives show top-dose activity change, negative = inhibition, most hits filed as inhibitors; Vaccinia virus Venus reporter expression, fluorescence; calls by dose curve; tested in A549 cells; note: potency is the fitted concentration of half-maximal effect; nearly all actives have a fitted effect of over 30% in size
Vaccinia mCherry: qHTS for Stage-Specific Inhibitors of Vaccinia Orthopoxvirus: mCherry Reporter Primary qHTS; Potency, µM (series often up to 36.5 µM), inactives show at the top dose activity change, negative = inhibition, hits mostly inhibitors; 310,000 tested, 0.63% active; Vaccinia virus mCherry reporter infection, fluorescence; calls by dose curve; tested in A549 cells; note: potency is the fitted concentration of half-maximal effect; nearly all actives have a fitted effect of over 35% in size
HCMV antiviral: qHTS Assay for inhibitors of the human cytomegalovirus (HCMV); activity change, negative = inhibition, % at 57.5 µM; HFF cells, HCMV-luciferase reporter, 72 h; hits give low values; 410,000 tested, 4.5% active; in the data active = activity change below about -60%; inconclusive = no clear call, values can overlap the other calls; inactive = above about -39%
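HFF cells seeded 16 h at 37C, treated with compounds, infected with luciferase-reporter HCMV at MOI 1 PFU/cell; luciferase read at 72 h post infection, normalized to buffer-only and Salinomycin controls.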
HCV inh: qHTS Assay for Inhibitors of Hepatitis C Virus (HCV). Potency, µM (titrated, usually from 41.8 µM), for inactives: at the top dose activity change, negative = inhibition, actives largely listed as inhibitors. Huh7.5.1 HCVcc-Cre infection, luciferase reporter, 44 h. AID 651820, 2012. 340,000 tested, 3.4% active; active = well fitted inhibition curve with a large enough effect; inconclusive = small, poorly fitted or top-dose-only effect, or another doubt; inactive = no such curve, though single readings can be large or run the other way; note: potency is the fitted concentration of half-maximal effect
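Whole-lifecycle infectious HCVcc-Cre system; cells 1,000/well, compound then virus (~0.5 moi) added 4 h after plating, 44 h culture. Luciferase read 15 sec following 15 min substrate incubation, room temp.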
FMDV antiviral: High Throughput Screening for Foot and Mouth Disease Virus Antivirals; FMDV antiviral cell-based qHTS; Potency, µM (series often up to 57.9 µM), without a hit: at the top dose activity change, negative = inhibition, usual class: inhibitors; 410,000 tested, 1.2% active; AID 1159524, 2015; calls by dose curve; tested in HEK293T cells; note: read-out not given here; potency is the fitted concentration of half-maximal effect; nearly all actives have a fitted effect of over 45% in size
* = called active by the depositor; i = inactive; ? = inconclusive; · = no result shown; [ ] = remark or other dose. In the library only some 7.3% were active in any assay of this set; here they are far more common. % is set by controls: 0 for no effect and ±100 for the full control effect.

SMILES | Vaccinia Venus | Vaccinia mCherry | HCMV antiviral | HCV inh | FMDV antiviral
COC(=O)[C@]1(C)N[C@H](CN(C)C(=O)c2ccccc2)[C@@H]2C(=O)N(C)C(=O)[C@@H]21 | -8% | i | 8 | 4µM* | -11%
O=C(NCC(c1ccco1)S(=O)(=O)c1cccs1)c1ccc(Cl)cc1 (configuration not stated) | -8% | -12% | -14 | · | -15%
O=C(CSc1nccn1-c1cccc(Cl)c1)Nc1cccc2ccccc12 | -2% | i | -63* | · | -14%
Cc1cccc(S(=O)(=O)N[C@H]2CC[C@@]34CCCN3C(=O)CCC[C@H]4[C@H]2C)c1 | · | · | -6 | · | ·
COc1ccc(CNC(=O)c2cccc(NC(=O)N3CCSc4ncccc43)c2)cc1 | -12% | -10% | ? | · | ?
Cc1cccc(OCc2cc(=O)n3c(-c4ccccc4)csc3n2)c1C | -10% | -15% | -103* | · | -2%
COc1ccc(CNS(=O)(=O)c2ccc3c(c2)CC(C)N3C(=O)C2CC2)cc1 (configuration not stated) | -17% | -23% | ? | 22µM* | -27%
CC1Cc2cc(S(=O)(=O)NCc3ccccc3Cl)ccc2N1C(=O)C1CCC1 (configuration not stated) | -26% | -26% | ? | · | -14%
COc1ccc(-c2csc(N(CC3CCCO3)C(=O)c3cccs3)n2)cc1 (configuration not stated) | · | · | 20 | ? | ?
COc1cccc(NC(=O)N(Cc2cn(C)c3ccccc23)C2CCCCC2)c1 | -22% | -21% | -104* | · | 19%
O=C(Nc1ccccc1)N1CCCC2(CCN(C(=O)c3cc(C(F)(F)F)cc(C(F)(F)F)c3)CC2)C1 | · | · | · | · | 6%
COc1ccc(C(C(=O)NC2CCCCC2)N(C(=O)CCl)c2cccc(Cl)c2)cc1 (configuration not stated) | ? | ? | -99* | 1.6µM* | 25µM*
COC(=O)[C@@H]1[C@@H](CO)[C@@H]2Cn3c(ccc(Br)c3=O)[C@H]1N2C(=O)CN(C)C | · | · | 19 | · | ·
CN(c1ccccc1)S(=O)(=O)c1ccc(Cl)c(C(=O)Nc2ccc(N3CCOCC3)cc2)c1 | -15% | -13% | -24 | 16µM* | -15%
COc1cc(Nc2nc(-c3ccccc3)c3cc(C)ccc3n2)cc(OC)c1OC | -21% | -29% | 97 | 10µM* | ?
CC(NC(=O)c1cccc(C(F)(F)F)c1)C(c1ccccc1)N1CCOCC1 (configuration not stated) | -19% | -12% | -62* | 8% | -23%
CSc1ccc(CCNC(=O)Cn2ncn3c(cc4ccccc43)c2=O)cc1 | -9% | -13% | 3 | · | -7%
CCOc1ccccc1/C=N/OCC(=O)NCc1ccc(F)cc1 | -3% | -13% | -23 | 4µM* | -19%
Cc1cccn2c(=O)c(C=O)c(Cl)nc12 | -14% | -15% | -88* | ? | 32µM*
O=C(NC1CCCCC1)c1cc2c(cc1Cl)N1CCCCCC1=NS2(=O)=O | -3% | -8% | -97* | -10% | 8%
Cc1cc(C)c2nc(NC(=O)c3ccc(OCC4CCCO4)cc3)sc2c1 (configuration not stated) | · | · | ? | ? | -22%
Cn1cc(S(=O)(=O)c2ccccc2)c(=O)c2cc(Cl)ccc21 | 0%[7.34 µM] | i[7.34 µM] | 0 | -12% | -1%
OCCN1CCN(c2ncnc3sc(-c4ccccc4)cc23)CC1 | -21% | -17% | -26 | ? | ?
COc1cc(OC)c(OC)cc1CCC(C)NCCC(c1ccccc1)c1ccccc1 (configuration not stated) | ? | ? | -60* | 7.9µM* | -14%
COc1ccc(NC(=O)c2cccnc2)c(OC)c1 | · | · | -21 | -14% | 14%
SMILES | Vaccinia Venus | Vaccinia mCherry | HCMV antiviral | HCV inh | FMDV antiviral
CCOC(=O)c1c(/N=C/N(C)C)sc(/C=N/Nc2ccccc2)c1-c1ccccc1 | · | · | 2 | ? | -19%
Cc1ccc(Cl)cc1N1CCN(Cc2nc3c(c(=O)[nH]c(=O)n3C)n2Cc2ccccc2F)CC1 | ? | ? | -77* | ? | ?
COc1ccc(-c2csc(NC(CO)c3nc4ccccc4n3Cc3ccc(C)cc3)n2)cc1 (configuration not stated) | ? | -29% | 4 | -24% | 18%
CCOc1ccccc1CNc1ncnc2c1nc1n2CCCC1 | -6% | i | -81* | · | -1%
CCOC(=O)c1c(NC(=O)COC(=O)c2ccccc2NC)sc(C(=O)N(C)C)c1C | -2% | i | -12 | 13µM* | 25µM*
CCN(CC)C(=O)[C@H]1C[C@H](CC(=O)NCc2cccc(C(F)(F)F)c2)C(=O)N2CCc3c([nH]c4cc(-c5ccco5)ccc34)[C@]12C | 11µM* | 11µM* | · | ? | ?
CCn1c(SCC(=O)N2c3ccccc3CCc3ccccc32)nc2c1c(=O)n(C)c(=O)n2C | · | · | 21 | -7% | 19%
COc1ccc(N(C)S(=O)(=O)c2cccc(C(=O)NC3CCCCCC3)c2)cc1 | -6% | -28% | -7 | ? | ?
Cc1ccc(Cn2c(SCC(N)=O)nc3c2c(=O)n(C)c(=O)n3C)cc1 | -23% | i | 97 | 11µM* | ·
Cc1ccc(S(=O)(=O)n2nc(-c3ccco3)nc2N)cc1 | -10% | -13% | -67* | 18% | 4%
CCC(=O)C1=C(c2cccc([N+](=O)[O-])c2)N(C(=O)CC)n2c(nnc2-c2ccccc2)S1 | -9% | -8% | -35 | · | -12%
COc1ccc(OC)c(NC(=O)c2c(NCc3ccc(OC)c(OC)c3)sc3c2CCC(C)C3)c1 (configuration not stated) | -24% | -24% | 3 | · | -13%
CN(C)c1ccc(C2CC(c3c(O)n(C4CCCCC4)c(=O)[nH]c3=O)=Nc3ccccc3S2)cc1 (configuration not stated) | 14% | -14% | -28 | · | ?
COc1cccc(-c2nc3ccccc3s2)c1O | -18% | -21% | 92 | ? | -36%
N#Cc1c([N+](=O)[O-])cc([N+](=O)[O-])cc1S(=O)(=O)Cc1ccccc1 | ? | ? | -99* | 10µM* | 28µM*
O=C(COc1ccc(Br)cc1CO)Nc1ccccc1F | -3% | · | 54 | 25µM* | 10%
CCOc1cc(S(=O)(=O)NCc2cccs2)ccc1Cl | -18% | -24% | -25 | -3% | 33%
COc1ccc(CNC(=O)c2cc3c(-c4ccccc4F)nn(C)c3s2)cc1 | -26% | ? | -16 | · | ?
CN(Cc1ccc(Cl)cc1)C(=O)CCl | · | · | -64* | ? | 25µM*
COc1cc2ncnc(NCc3ccc(C)cc3)c2cc1OC | -15% | -12% | 0 | 20% | -13%
Cn1c(=O)c2[nH]c(CCCCCCCCc3nc4ccccc4[nH]3)nc2n(C)c1=O | -27% | ? | -91* | ? | 13µM*
